The results in this text go back to PubChem BioAssay AID1347416 (National Center for Advancing Translational Sciences (NCATS), 2020).

Screen size: about 4,100 compounds; about 1,600 (39%) were called active. Not shown: some 25% with an inconclusive outcome. Calls follow the shape of the dose curve; as a rule, active = well fitted inhibition curve with a large enough effect; inconclusive = small, poorly fitted or top-dose-only effect; inactive = no such curve, though single readings can be large or run the other way. The list shows a part of the results.
Potency is read from the fitted curve at half-maximal effect.

A short description of this test: qHTS Validation assay for Inhibitors of Plasmodium falciparum Dd2 growth in vitro. Also: nearly all actives have a fitted effect of over 70% in size. To be noted: P. falciparum Dd2 in RBCs, SYBR Green growth, 72 h; series mostly up to 28.7 µM. In a few lines: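 P. falciparum Dd2-infected red blood cells (2.5% hematocrit, 0.3% parasitemia) grown 72 h at 37 °C under 5% O2 with compounds in a titration, 29 uM to 0.5 nM final. Growth read as SYBR Green-1 fluorescence after ~16 h lysis; artesunate 300 nM as positive control.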
(Quantitative high-throughput screening tests each substance at several concentrations.)
For the compound `COc1cc(F)ccc1-c1nc(-c2c(C)noc2C)cc2[nH]c(C)cc12`, the Potency result was “inactive”.
Take `Cc1cccc(N(C)c2nc3ccccc3c3nnc(C)n23)c1`: the Potency is 1.06 µM (active).
The same measure for `CCN(c1ccccc1)S(=O)(=O)c1ccc(NC(=O)c2cc(=O)c3cc(C)ccc3o2)cc1`: “inactive”; for `O=C1NC(=O)/C(=C\c2ccc(N3CCOCC3)o2)N1`: 9.44 µM (active).
Consider `CCOc1cc(C(=O)Nc2nnc(CC)s2)ccc1OCC(=O)N1CCOCC1`, for which the Potency result is “inactive”.
Next, `COc1ccc(-n2ccnc2SCC(=O)NO)cc1`: “inactive”.
The same measure for `CCN(CC)CCN1C(=O)c2ccccc2NC1c1ccc(Br)cc1` (centres undefined): 1.5 µM (active); for `O=C(COc1ccccc1)N1CCCC(n2cc(-c3nc(C4CC4)no3)nn2)C1` (centres undefined): “inactive”; for `CCN(c1ccccc1)S(=O)(=O)c1cc(Br)cc2c1N(C(=O)C1CC1)CC2`: 2.99 µM (active).
The same measure for `Cn1c(=O)c(=O)n(C)c2cc(N3CCCC3)c(NC(=O)c3ccccc3F)cc21`: “inactive”; for `Cc1ccccc1-c1nccn2c(C3CN(Cc4ccccc4O)C3)ncc12`: 5.44 µM (active); for `O=C(Nc1ccccc1N1CCCC1)c1cc2ccccc2o1`: “inactive”.
Regarding `O=C(NCC1CC1)c1cccc(OC2CN(CC3CC=CCC3)C2)c1` (centres undefined), the Potency entry was “inactive”.
The same measure for `COCCN1C(=O)c2ccccc2C(C(=O)Nc2nc3ccccc3[nH]2)C12CCCCC2` (centres undefined): 4.73 µM (active); for `COc1ccc(CN2CCC(CO)(CCCc3ccccc3)CC2)c(Cl)c1OC`: 8.41 µM (active).
Next, `COc1ccc(C2C=C(c3ccccc3)Nc3nc(NS(=O)(=O)c4ccccc4)nn32)cc1` (centres undefined): “inactive”; `c1ccc(-c2nc(N3CCCCCC3)c3ccccc3n2)nc1`: 1.68 µM (active).
Next, `CCN(CC)CCNC(=O)c1cn(CC)c2ccc(S(=O)(=O)N3CCOCC3)cc2c1=O`: “inactive”; `CC(=O)N1CCCN(C(=O)c2c[nH]c3ncccc23)CC1`: “inactive”; `CC(C)Oc1ccc2c(c1)OC(c1ccccc1)(C(F)(F)F)NC2=O` (centres undefined): 2.66 µM (active).
As to `Clc1ccc2c(N3CCCC3)ccnc2c1`, the Potency was 3.76 µM (active).
`CCC(O)c1cc2n(n1)CCN(C(=O)CN1CCOc3ccccc3C1)C2` (centres undefined): the Potency entry was “inactive”.
Next, `Oc1cc(Nc2ccc(N3CCCCC3)cc2)cc2cccnc12`: 0.842 µM (active); `O=C(c1ccc(F)c(F)c1)N1CCC2(CC1)N(c1ccccc1)C(=O)CS2(=O)=O`: “inactive”.
Turning to `CCCS(=O)(=O)NCCc1ncc(C)n1C(C)C`, the Potency entry is “inactive”.
The same measure for `CC1=C[C@@H](CN2CCOCC2)[C@H](C(C)C)C[C@H]1Cc1nnc(-c2ccc([N+](=O)[O-])cc2)o1`: 9.44 µM (active); for `COc1ccc2nc(C[C@@H]3C[C@@H](C(C)C)[C@H](CNCc4ccccn4)C=C3C)[nH]c2c1`: 0.769 µM (active); for `Cc1cccc(N2CCN(c3cccc(C)c3)C2c2cccnc2)c1`: 5.96 µM (active).
As for `CCc1ccc(C(=O)N2C[C@@H](CO)[C@H](c3ccccn3)C2)cc1`, the Potency result is “inactive”.
In the case of `OC(CNC1CCCc2ccccc21)COc1c(Cl)cccc1Cl` (centres undefined), the Potency is 1.68 µM (active).
For the compound `CC(=O)NC1CC(c2cc(NCCCOC3CCN(C)CC3)ncn2)C1` (centres undefined), the Potency entry was “inactive”.
The same measure for `CN(C)c1nc2c(c(=O)[nH]1)CCN(Cc1ccccc1Br)CC2`: 9.44 µM (active).
On to `CC(C)c1cccc(NC(=O)c2ccc(CN3C(=O)NC4(CCOCC4)C3=O)cc2)c1`, for which the Potency entry was “inactive”.
The same measure for `Cc1ccc(C2Cn3nnc(-c4noc(CNC(=O)c5ccccc5)n4)c3CO2)cc1` (centres undefined): “inactive”; for `CCCCCCCNC(=O)C1(CC2CC(c3cccc(Br)c3)=NO2)CCN(C(=O)c2cc(OCC)c(OCC)c(OCC)c2)CC1` (centres undefined): 10.6 µM (active); for `COc1ccc(Cl)cc1NC(=O)c1sc(-n2nc(C)c(Cc3ccccc3)c2C)nc1C`: “inactive”.
The same measure for `CCOC(=O)c1ccccc1NC(=O)C(C)Oc1ccccc1` (centres undefined): 10.6 µM (active); for `CN(CCc1ccccn1)c1ccc(-c2nc(COc3ccccc3)no2)cn1`: “inactive”.
Next, `CC(C)(C)n1[nH]c2c3c(ccc2c1=O)C(=O)c1ccccc1C3=O`: 4.73 µM (active).
As to `O=c1nc2ccccn2c2ccc(S(=O)(=O)N3CCCCC3)cc12`, the Potency result is “inactive”.
Next, `COc1ccc2nc(N(Cc3cccnc3)C(=O)CCc3ccccc3)sc2c1`: 6.68 µM (active); `O=C(NC[C@H]1O[C@@H](CO)[C@@H](O)[C@H]1N1CCN(c2cccc(C(F)(F)F)c2)CC1)c1cccs1`: “inactive”.
Next, `CC(C)(C)NC(=O)C1CCCN(C2CCN(C3Cc4ccccc4C3)CC2)C1` (centres undefined): “inactive”; `CCc1ccc2oc(-c3ccc(NC(=O)c4cc5ccccc5o4)cc3)nc2c1`: “inactive”; `CCN1CCN(Cc2ccc(NC(=O)c3cc(NC(=O)c4cc(-c5ccc(OC)cc5)n[nH]4)cc(OC)c3)cc2C(F)(F)F)CC1`: 0.168 µM (active).
In the case of `Cc1cccc(CN2CCN(C(=O)CCl)CC2)c1`, the Potency is 13.3 µM (active).
In the case of `O=c1cc(-c2cccnc2)oc2c(-c3ccccc3Oc3ccccc3)nccc12`, the Potency was 17.2 µM (active).
The same measure for `CC(=O)SC1CC(=O)N(c2c(C)cccc2C)C1=O` (centres undefined): “inactive”.
Consider `COC(=O)C1=C(C)Nc2nnnn2C1c1ccccc1Cl` (centres undefined), for which the Potency entry is “inactive”.
Next, `COc1ccc(OC)c(-n2c(-c3cccc(O)c3)n[nH]c2=S)c1`: 4.22 µM (active); `Cc1noc(-c2cn(C3CCN(C(=O)c4ccc(C)s4)C3)nn2)n1` (centres undefined): “inactive”; `CCOC(=O)C1=C(C)N=c2s/c(=C/c3ccc(OCC(=O)O)cc3)c(=O)n2C1c1cc(OC)c(OC)c(OC)c1` (centres undefined): 1.88 µM (active).
The same measure for `COc1ccccc1N1CCN(C(=O)c2ccc3c(=O)n(Cc4ccc5c(c4)OCO5)c(=O)[nH]c3c2)CC1`: 2.99 µM (active); for `O=c1c2ccccc2c(C=Nc2cccc(S(=O)(=O)NC3=NCCCCC3)c2)c(O)n1Cc1ccccc1`: 13.3 µM (active); for `CCc1noc(-c2cccn3c(CNC(=O)c4cccc(F)c4)nnc23)n1`: “inactive”.
As to `COc1ccc(-c2noc(-c3cccn3CC(=O)Nc3ccccc3)n2)cc1F`, the Potency was 2.37 µM (active).
`Cc1cccc(NC(=O)Cn2c(C)cc3nc4n(c(=O)c32)CCCCC4)c1C`: the Potency result was “inactive”.
The same measure for `CCOc1ccc(/C=C/C(=O)Nc2ccc3nc(N(CC)CC)cc(C)c3c2)cc1OC`: 1.88 µM (active); for `O=C(c1ccccc1OCC1CCCN(Cc2ccncc2F)C1)N1CCCCC1` (centres undefined): 10.6 µM (active); for `CCC(C)NC(=O)C1CCC(CNS(=O)(=O)c2cccc3nsnc23)CC1` (centres undefined): “inactive”.
The same measure for `COc1cccc(NC(=S)N2CCN(S(=O)(=O)c3ccc(F)cc3)CC2)c1`: 2.66 µM (active); for `Cn1cc(-c2ccccc2Oc2ccccc2)c2nc(CN3CCOCC3)cn2c1=O`: “inactive”; for `c1ccc(Nc2cc3c(cn2)CN(Cc2ccc4[nH]ccc4c2)CCN3)cc1`: 1.37 µM (active).
Next, `O=C(Nc1ccc(C2=NCCN2)cc1)c1ccc(C(=O)Nc2ccc(C3=NCCN3)cc2)c(Cl)c1`: 0.473 µM (active); `CN(C1CCc2nn(CC3CC3)c(=O)n2CC1)S(=O)(=O)c1cccs1` (centres undefined): “inactive”; `CCN1CCN(C(=O)c2ccc3c(Cl)c4c(nc3c2)CCCC4)CC1`: “inactive”.
On to `Fc1cccc(CN2CCC(N3CC(OCC4CC4)C34CCCCC4)CC2)c1` (centres undefined), for which the Potency is 4.22 µM (active).
The same measure for `CCOc1cccc(/C=N/Nc2nc(N3CCCC3)nc(N3CCCC3)n2)c1O`: “inactive”; for `O=c1[nH]c(N2CCOCC2)nc2c1CCN(Cc1cc(Cl)ccc1F)CC2`: 2.37 µM (active).
Next, `CCc1cc(CN(C)C(=O)c2cc(COc3ccccc3F)[nH]n2)on1`: “inactive”; `O=C1c2ccccc2C(=O)c2[nH]c(=O)[nH]c21`: 5.96 µM (active); `CC1CCCN(Cc2c(O)ccc3c(=O)c(Oc4ccccc4Cl)c(C(F)(F)F)oc23)C1` (centres undefined): 2.11 µM (active).
Consider `CCOc1ccc2c(c1)OC(c1ccc(C)cc1)(C(F)(F)F)NC2=O` (centres undefined), for which the Potency is 2.66 µM (active).
Consider `Cc1ccc(NC(=O)c2c(C)oc3ccc(O)c(CN(C)Cc4ccccc4)c23)c(C)c1`, for which the Potency is 5.96 µM (active).
The same measure for `COc1ccc(-n2c(-c3ccc(Br)cc3)c[n+]3c2CCc2ccccc2-3)cc1`: 4.22 µM (active).
Next, `O=C(Cc1c[nH]c2ccccc12)N1CCc2c(nc(-c3ccc(F)cc3)[nH]c2=O)C1`: “inactive”; `COc1ccc(OC)c(-n2nnc(-c3nc(-c4cc(OC)c(OC)c(OC)c4)no3)c2C)c1`: “inactive”; `CCOc1cc(CN2CCCC(N3CCN(c4ccc(F)cc4)CC3)C2)ccc1OC` (centres undefined): “inactive”.
Next, `O=C(N/N=C/c1ccccn1)c1cccs1`: “inactive”; `COc1cc(Nc2ncncc2-c2nc(-c3ccccc3)no2)cc(OC)c1OC`: “inactive”.
As for `Cc1ccc(-c2nnc3ccc(-c4ccoc4)nn23)nc1`, the Potency result is “inactive”.
The same measure for `CCOC(=O)c1c(C)oc2nc(C)nc(Nc3ccc(CC)cc3)c12`: 7.5 µM (active); for `O=C(Cn1cc(C(=O)c2ccncc2)c(=O)c2cc(F)ccc21)Nc1ccc(Cl)cc1`: “inactive”; for `COC(=O)[C@H](Cc1ccc(OC)cc1)NC(=O)[C@H]1CN(C(=O)c2ccc(N(C)C)cc2)CCN1C(=O)c1cccs1`: 0.188 µM (active).
Consider `COc1ccc(C(=O)NCc2nc(-c3cccc(C)c3)no2)cc1OC`, for which the Potency result is “inactive”.
Regarding `CNC(=O)[C@@H]1C[C@H](Oc2cccnc2)CN1S(=O)(=O)c1ccc2c(c1)CCC2`, the Potency result was “inactive”.
The same measure for `Cc1nc2c(c(-c3ccc(O)cc3)n1)CN(Cc1ccc(C(F)(F)F)cc1)CCC2`: 4.22 µM (active).
Take `Cc1cc2c(c3oc(=O)c4ccccc4c13)CN(Cc1ccc(F)cc1)CO2`: the Potency is 2.66 µM (active).
With `CCn1cc(CN2CCN(C(=O)c3ccsc3)CC2)ccc1=O`, the Potency entry is “inactive”.
Take `COC[C@@H]1CN(Cc2ccc(OC)c(C)c2)C[C@H]1C(=O)N(C)C`: the Potency result was “inactive”.
Take `COc1cc(C)ccc1OCCSc1nc2ccc(NC(=O)c3cccs3)cc2s1`: the Potency is 13.3 µM (active).
Turning to `Cc1oc2ccc(O)c(CN3CCCCCC3)c2c1C(=O)Nc1cccc(Cl)c1C`, the Potency was 0.842 µM (active).
Next, `O=C1NC(=NC2CCCCC2)C2(CCN(Cc3ccccc3)C2)N1c1cc(F)cc(F)c1` (centres undefined): 4.22 µM (active).
The same measure for `COc1ccc(N2CCN(C(=O)CSc3nc(-c4ccc(C(C)C)cc4)no3)CC2)cc1`: 0.531 µM (active).
